# From ChEMBL document CHEMBL2218924, “A broad activity screen in support of a chemogenomic map for kinase signalling research and drug discovery” (Biochem J, 2013)
# Assays:
# [1] = molecular target: Tyrosine-protein kinase SYK (Homo sapiens) (UniProt P43405); conditions: at 10 µM
# [2] = molecular target: T1, Mitogen-activated protein kinase kinase kinase 7 (Homo sapiens) (UniProt O43318); conditions: at 1 µM
# T1 sequence (whole entry): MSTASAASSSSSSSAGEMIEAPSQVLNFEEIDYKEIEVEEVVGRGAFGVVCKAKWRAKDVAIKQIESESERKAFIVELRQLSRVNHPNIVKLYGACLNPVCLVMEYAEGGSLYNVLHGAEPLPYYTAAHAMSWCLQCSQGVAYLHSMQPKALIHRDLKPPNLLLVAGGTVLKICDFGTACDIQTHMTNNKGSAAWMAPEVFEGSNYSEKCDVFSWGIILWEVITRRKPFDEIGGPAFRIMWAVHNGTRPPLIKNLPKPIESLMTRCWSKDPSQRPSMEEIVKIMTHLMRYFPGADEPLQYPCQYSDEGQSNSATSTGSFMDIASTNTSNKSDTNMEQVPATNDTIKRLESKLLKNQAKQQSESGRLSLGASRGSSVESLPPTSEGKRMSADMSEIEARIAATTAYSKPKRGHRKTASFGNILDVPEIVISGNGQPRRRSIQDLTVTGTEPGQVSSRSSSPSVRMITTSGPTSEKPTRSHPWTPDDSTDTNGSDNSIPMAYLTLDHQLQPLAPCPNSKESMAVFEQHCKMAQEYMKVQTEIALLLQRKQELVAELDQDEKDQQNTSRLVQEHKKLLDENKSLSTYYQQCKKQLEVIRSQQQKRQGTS
# [3] = molecular target: T1, Mitogen-activated protein kinase kinase kinase 7 (Homo sapiens); conditions: at 10 µM
# [4] = molecular target: T2, Serine/threonine-protein kinase TAO1 (Homo sapiens) (UniProt Q7L7X3); conditions: at 1 µM
# T2 sequence (whole entry): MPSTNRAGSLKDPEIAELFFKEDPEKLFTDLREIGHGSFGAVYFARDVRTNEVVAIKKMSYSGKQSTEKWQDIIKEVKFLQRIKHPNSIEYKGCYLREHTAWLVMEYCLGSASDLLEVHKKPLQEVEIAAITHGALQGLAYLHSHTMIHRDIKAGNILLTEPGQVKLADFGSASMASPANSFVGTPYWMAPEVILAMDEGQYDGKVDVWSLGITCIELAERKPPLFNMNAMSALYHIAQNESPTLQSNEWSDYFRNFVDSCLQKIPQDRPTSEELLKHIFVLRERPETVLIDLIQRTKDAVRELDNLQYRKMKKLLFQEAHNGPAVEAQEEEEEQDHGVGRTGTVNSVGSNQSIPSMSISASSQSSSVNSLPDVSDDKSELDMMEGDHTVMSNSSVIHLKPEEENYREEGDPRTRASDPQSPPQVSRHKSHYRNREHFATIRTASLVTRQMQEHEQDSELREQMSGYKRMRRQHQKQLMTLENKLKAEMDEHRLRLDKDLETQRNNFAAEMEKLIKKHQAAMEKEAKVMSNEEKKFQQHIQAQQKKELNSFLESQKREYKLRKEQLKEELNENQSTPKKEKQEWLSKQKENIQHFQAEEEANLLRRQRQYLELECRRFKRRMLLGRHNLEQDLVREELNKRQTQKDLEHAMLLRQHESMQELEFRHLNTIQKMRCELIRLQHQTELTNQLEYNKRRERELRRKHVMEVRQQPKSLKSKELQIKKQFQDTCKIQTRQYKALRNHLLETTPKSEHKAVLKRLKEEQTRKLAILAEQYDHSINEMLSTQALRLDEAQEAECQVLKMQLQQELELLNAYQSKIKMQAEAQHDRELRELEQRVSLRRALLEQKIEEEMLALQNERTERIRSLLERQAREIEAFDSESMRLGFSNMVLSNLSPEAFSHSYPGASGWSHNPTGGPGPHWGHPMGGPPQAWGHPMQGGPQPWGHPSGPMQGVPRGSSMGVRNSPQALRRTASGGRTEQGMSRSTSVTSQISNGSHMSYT
# [5] = molecular target: T2, Serine/threonine-protein kinase TAO1 (Homo sapiens); conditions: at 10 µM
# [6] = molecular target: T3, Serine/threonine-protein kinase TAO2 (Homo sapiens) (UniProt Q9UL54); conditions: at 1 µM
# T3 sequence (whole entry): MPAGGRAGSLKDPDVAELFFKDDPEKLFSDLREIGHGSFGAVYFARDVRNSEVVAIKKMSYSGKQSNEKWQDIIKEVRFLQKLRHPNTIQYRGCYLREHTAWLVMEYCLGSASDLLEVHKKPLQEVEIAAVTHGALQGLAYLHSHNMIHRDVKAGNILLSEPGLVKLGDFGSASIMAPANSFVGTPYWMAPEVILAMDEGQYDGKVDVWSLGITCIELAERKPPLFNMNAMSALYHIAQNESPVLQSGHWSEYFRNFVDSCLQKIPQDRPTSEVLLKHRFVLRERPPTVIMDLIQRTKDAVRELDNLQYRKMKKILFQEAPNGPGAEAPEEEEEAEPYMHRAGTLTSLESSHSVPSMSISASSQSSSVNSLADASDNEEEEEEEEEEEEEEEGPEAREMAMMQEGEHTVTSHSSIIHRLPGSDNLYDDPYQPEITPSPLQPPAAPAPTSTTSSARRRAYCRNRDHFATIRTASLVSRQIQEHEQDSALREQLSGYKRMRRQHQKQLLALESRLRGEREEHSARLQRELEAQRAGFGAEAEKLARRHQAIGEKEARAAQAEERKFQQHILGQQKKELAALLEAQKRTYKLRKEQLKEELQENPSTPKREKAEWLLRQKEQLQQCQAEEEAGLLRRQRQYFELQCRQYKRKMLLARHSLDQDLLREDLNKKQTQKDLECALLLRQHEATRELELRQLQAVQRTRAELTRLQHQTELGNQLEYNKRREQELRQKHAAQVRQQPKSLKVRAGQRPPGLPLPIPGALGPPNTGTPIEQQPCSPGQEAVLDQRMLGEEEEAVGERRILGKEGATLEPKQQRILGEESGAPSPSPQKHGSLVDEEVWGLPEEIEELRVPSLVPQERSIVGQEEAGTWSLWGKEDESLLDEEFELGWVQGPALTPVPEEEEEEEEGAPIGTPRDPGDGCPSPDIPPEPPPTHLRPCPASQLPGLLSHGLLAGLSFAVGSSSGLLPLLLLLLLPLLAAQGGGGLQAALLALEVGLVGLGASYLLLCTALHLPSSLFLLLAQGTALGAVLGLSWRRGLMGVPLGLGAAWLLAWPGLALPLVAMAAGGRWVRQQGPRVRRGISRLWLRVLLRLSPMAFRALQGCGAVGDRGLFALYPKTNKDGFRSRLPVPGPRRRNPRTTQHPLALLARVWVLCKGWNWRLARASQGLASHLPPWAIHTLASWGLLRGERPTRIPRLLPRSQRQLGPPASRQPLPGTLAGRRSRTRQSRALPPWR
# [7] = molecular target: T3, Serine/threonine-protein kinase TAO2 (Homo sapiens); conditions: at 10 µM
# [8] = molecular target: T4, Serine/threonine-protein kinase TAO3 (Homo sapiens) (UniProt Q9H2K8); conditions: at 1 µM
# T4 sequence (whole entry): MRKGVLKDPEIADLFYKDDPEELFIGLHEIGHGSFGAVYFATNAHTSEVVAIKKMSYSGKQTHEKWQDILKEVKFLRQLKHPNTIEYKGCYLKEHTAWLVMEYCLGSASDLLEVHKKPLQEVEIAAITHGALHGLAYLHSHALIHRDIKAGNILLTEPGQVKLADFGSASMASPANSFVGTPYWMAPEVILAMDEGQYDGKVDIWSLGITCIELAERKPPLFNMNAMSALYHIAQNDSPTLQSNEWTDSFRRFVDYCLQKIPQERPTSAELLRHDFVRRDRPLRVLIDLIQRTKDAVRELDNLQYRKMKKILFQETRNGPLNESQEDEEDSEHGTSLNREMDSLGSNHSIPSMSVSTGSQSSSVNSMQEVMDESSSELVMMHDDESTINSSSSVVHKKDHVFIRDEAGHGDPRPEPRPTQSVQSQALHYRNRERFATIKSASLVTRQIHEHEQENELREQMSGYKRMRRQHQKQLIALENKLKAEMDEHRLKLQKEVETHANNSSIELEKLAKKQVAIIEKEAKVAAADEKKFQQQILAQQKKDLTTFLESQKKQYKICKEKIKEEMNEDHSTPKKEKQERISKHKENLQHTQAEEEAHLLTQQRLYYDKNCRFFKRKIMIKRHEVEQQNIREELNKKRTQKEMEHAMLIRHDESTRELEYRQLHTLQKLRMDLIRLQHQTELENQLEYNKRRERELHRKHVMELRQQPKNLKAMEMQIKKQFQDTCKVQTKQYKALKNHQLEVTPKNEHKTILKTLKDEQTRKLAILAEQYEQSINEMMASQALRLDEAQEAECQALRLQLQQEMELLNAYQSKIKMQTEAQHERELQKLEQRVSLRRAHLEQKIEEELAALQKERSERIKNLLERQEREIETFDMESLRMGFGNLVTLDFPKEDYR
# [9] = molecular target: T4, Serine/threonine-protein kinase TAO3 (Homo sapiens); conditions: at 10 µM
# [10] = molecular target: T5, Serine/threonine-protein kinase TBK1 (Homo sapiens) (UniProt Q9UHD2); conditions: at 1 µM
# T5 sequence (whole entry): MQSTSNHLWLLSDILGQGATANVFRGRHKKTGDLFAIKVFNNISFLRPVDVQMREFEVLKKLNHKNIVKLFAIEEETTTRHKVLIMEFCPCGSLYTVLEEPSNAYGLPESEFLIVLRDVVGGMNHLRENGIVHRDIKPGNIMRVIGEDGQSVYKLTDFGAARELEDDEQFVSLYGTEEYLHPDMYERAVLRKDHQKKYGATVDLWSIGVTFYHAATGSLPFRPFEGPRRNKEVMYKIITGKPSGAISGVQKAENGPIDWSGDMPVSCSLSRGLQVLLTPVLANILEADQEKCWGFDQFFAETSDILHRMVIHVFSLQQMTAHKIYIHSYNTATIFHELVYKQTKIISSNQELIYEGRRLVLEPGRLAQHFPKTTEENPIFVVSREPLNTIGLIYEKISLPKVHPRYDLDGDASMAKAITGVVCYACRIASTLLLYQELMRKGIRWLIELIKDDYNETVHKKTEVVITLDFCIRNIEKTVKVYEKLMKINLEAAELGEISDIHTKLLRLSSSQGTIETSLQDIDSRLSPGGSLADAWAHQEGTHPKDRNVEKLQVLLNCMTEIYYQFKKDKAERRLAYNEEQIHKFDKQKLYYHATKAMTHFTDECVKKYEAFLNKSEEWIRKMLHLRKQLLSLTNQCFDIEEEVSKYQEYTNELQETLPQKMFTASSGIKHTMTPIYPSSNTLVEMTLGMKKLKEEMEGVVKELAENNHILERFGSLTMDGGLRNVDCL
smiles,measurement,setting,value
O=C1NC(=O)/C(=C/c2ccc3c(c2)OC(F)(F)O3)S1,residual activity,[1],73%
same,residual activity,[2],96%
same,residual activity,[3],88%
same,residual activity,[4],100%
same,residual activity,[5],74%
same,residual activity,[6],113%
same,residual activity,[7],105%
same,residual activity,[8],103%
same,residual activity,[9],66%
same,residual activity,[10],80%
